Experimental data taken from PubChem BioAssay AID624331 (National Center for Advancing Translational Sciences (NCATS), 2012).
Records with an inconclusive call do not appear. Values without a mark were called inactive. Calls of active or inactive are those of the source. Calls come from the whole dose curve; as a rule, active = well fitted activation curve with a large enough effect; inconclusive = small, poorly fitted or top-dose-only effect; inactive = no such curve, though single readings can be large or run the other way.
Potency is the fitted concentration of half-maximal effect.

Experiment: qHTS assay for re-activators of p53 using a Luc reporter: Hit Validation with no p53 Expressed; for activity change, positive = activation: 0% is about no effect
Settings: p53-null cells, luciferase reporter counter-screen; series mostly up to 46.1 µM; activity change, positive = activation: at the top concentration
Procedure, shortened: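 Without p53 expression, cells (1000/well, Opti-MEM + 10% FBS) were exposed 24 h at 37 deg C to compounds in a 1:5 series from 10 mM stock (top 46.1 µM in well). Luminescent signal read 10 min after Amplite addition; actives flag unspecific activation.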
With `c1ccc(-c2ccc(-c3ccccn3)nn2)nc1` the “activity change, positive = activation” value was 35.1%.
For `c1nc(C2CCCCC2)cc2cc3c(cc12)OCO3`, the “activity change, positive = activation” value was 34.3%.
In the case of `COc1ccc2oc(C(=O)OCC(=O)NCCN3C(=O)CSC3=O)c(C)c2c1`, the “activity change, positive = activation” value is reported as 38%.
In the case of `O=C1/C(=C/c2ccco2)SC(=S)N1CCC(=O)N1CCCCC1CCO` (centres undefined), the “activity change, positive = activation” value is reported as 149%.
For `Cc1nn2cc(-c3ccc(-c4ccccc4)cc3)nc2s1`, the Potency was 731 nM (active).
In the case of `COc1cccc(C2(c3cccc(OC)c3)CC2C(=O)Nc2cccc3ccccc23)c1` (centres undefined), the “activity change, positive = activation” value is reported as -32.5%.
In the case of `Cc1ccccc1OCC(=O)Nc1cccc2nsnc12`, the “activity change, positive = activation” value is reported as 37.9%.
With `Cc1cnc(C(=O)OCC(=O)c2csc(N3CCCCC3)n2)cn1` the “activity change, positive = activation” value was 19.9%.
With `O=C(/C(=C\c1ccccc1)c1nc2ccccc2[nH]1)c1ccc(Cl)cc1` the “activity change, positive = activation” value was 74.7%.
In the case of `O=C(CSc1nnc(-c2ccc(F)cc2)c2ccccc12)Nc1ccccc1`, the “activity change, positive = activation” value is reported as -15.3%.
For `Cc1cc(C)cc(OCC(=O)NNC(=O)c2ccccn2)c1`, the “activity change, positive = activation” value was 0.0043%.
In the case of `Cc1nn(-c2ccccc2)c(N2CCCC2)c1/C=N/NC(=O)c1cc(-c2ccccc2)nc2ccccc12`, the “activity change, positive = activation” value is reported as -13.5%.
For `CN(Cc1ccccc1)C(=O)CNC(=O)Cn1cnc2ccccc2c1=O`, the “activity change, positive = activation” value was -10.4%.
For `C/C(=C\C(=O)c1ccccc1)Nc1ccc2c(c1)OCO2`, the “activity change, positive = activation” value was 51.4%.
For `N#C/C(Cn1c[n+](NC(=O)Nc2ccccc2)cn1)=N/O`, the “activity change, positive = activation” value was 62.8%.
In the case of `Cc1nc(NCCc2ccccc2)c2nnn(Cc3ccccc3Cl)c2n1`, the “activity change, positive = activation” value is reported as 34.4%.
For `O=C(Nc1cccnc1Cl)c1cc(-c2ccccc2O)on1`, the “activity change, positive = activation” value was 49%.
With `CC(=O)Nc1ccc2oc(-c3ccccc3Br)nc2c1` the “activity change, positive = activation” value was 24%.
With `Cc1cc(C)cc(NC(=O)CSc2nnc(-c3ccccc3C)o2)c1` the “activity change, positive = activation” value was -19.1%.
With `COc1ccc2c(c1)Cc1sc(NC(C)=O)nc1-2` the “activity change, positive = activation” value was 29.1%.
In the case of `Cc1ccc(C(=O)NC2CC2)cc1S(=O)(=O)N1CCOCC1`, the “activity change, positive = activation” value is reported as -41.5%.
With `O=C(Cn1cc(SCc2ccc(F)cc2)c2ccccc21)N1CCOCC1` the “activity change, positive = activation” value was 16.4%.
With `CC(=O)Nc1cccc(C(=O)N/N=C/c2ccccc2F)c1` the “activity change, positive = activation” value was 92.9%.
With `O=C(COC(=O)c1ccc(F)cc1)NC1CC1` the “activity change, positive = activation” value was -26.2%.
In the case of `CNc1nnc(SCC(=O)c2cc(C)n(C3CC3)c2C)s1`, the “activity change, positive = activation” value is reported as -24.5%.
In the case of `Cc1noc(C)c1COc1ccc(C(=O)NCCOc2ccccc2)cc1`, the “activity change, positive = activation” value is reported as 10.3%.
For `COc1cc(C(=O)NCC(=O)Nc2c(C)cccc2C)ccc1OCc1ccccc1`, the “activity change, positive = activation” value was -7.54%.
With `CN(C)c1ccc(/C=N/N=C/c2ccccc2O)cc1` the “activity change, positive = activation” value was -28.4%.
In the case of `COc1cc(C(=S)N2CCOCC2)ccc1OC(=O)c1ccccc1C`, the “activity change, positive = activation” value is reported as 29.9%.
With `O=c1oc2ccccc2cc1-c1cn(-c2ccccc2)c(=S)[nH]1` the “activity change, positive = activation” value was -52.3%.
In the case of `Cc1ccc(C(=O)Nc2nnc(SCC(=O)N3CCCc4ccccc43)s2)cc1`, the “activity change, positive = activation” value is reported as -62.4%.
In the case of `CCOc1ccc(NC(=O)c2cnsn2)cc1`, the “activity change, positive = activation” value is reported as -11.8%.
In the case of `Cc1ccc(NC(=O)COc2ccc3c(c2)OCO3)c(Cl)c1`, the “activity change, positive = activation” value is reported as 14.4%.
For `CC(C)C(=O)OCC(=O)Nc1ccc(N=Nc2ccccc2)cc1`, the “activity change, positive = activation” value was 34.9%.
In the case of `Cc1cccc(/C(N)=N/OC(=O)c2ccc3c(c2)OCO3)c1`, the “activity change, positive = activation” value is reported as 57.1%.
For `O=C(CCS(=O)(=O)c1ccccc1)Nc1nc2c(s1)CCCC2`, the “activity change, positive = activation” value was -9.13%.
With `Cc1sc(NC(=O)c2ccc(Cl)s2)c(C(N)=O)c1C` the “activity change, positive = activation” value was 45.4%.
For `N#CCc1nc(CSc2nc3ccccc3s2)cs1`, the “activity change, positive = activation” value was 17.3%.
With `CCc1nnc(NC(=O)/C=C/c2ccco2)s1` the “activity change, positive = activation” value was 37%.
